Screening data (PubChem BioAssay)
Shown are actives, neighbours in structure and some others; about 2.2% of the full set was active somewhere.
MEKK2 mut-MEK5 = signal of MEK5 binding to mutant human MEKK2 PB1 domain | bead flow cytometry, Alexa488-MEK5 binding to MEKK2 mutant | percent response, % at 10 µM | 290,000 compounds, 0.35% hits | AID 1530; in the data active = percent response above about 24%, passing the limit was not always enough
MEKK2wt PB1 HTS = raises or lowers MEK5 binding to wildtype human MEKK2 PB1 domain; Q9Y2U5; 290,000 compounds, 1.1% hits; binding response (% of control), % at 10 µM; AID 1531; bead flow cytometry, Alexa488-MEK5 binding to MEKK2 WT; actives lie on both sides; in the data active = binding response below about 67% or above about 130%
VLA-4 inh = inhibition in a human VLA-4 binding assay | P13612 | 330,000 compounds, 0.2% hits | inhibition, % (about 7 µM as worked out from the volumes in the protocol) | AID 2557 | VLA-4 expressing cells, ligand binding flow cytometry; in the data active = inhibition above about 50%
MEKK3 PB1 HTS = modulators (inhibitors or enhancers) of MEK5 binding to human MEKK3 PB1 domain | Q99759 | bead-based flow cytometry, Alexa488-MEK5 binding to MEKK3; actives lie on both sides; 0 = blocked by unlabeled MEK5, 100 = vehicle | binding response (% of control), % at 10 µM | 290,000 compounds, 1.4% hits;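 active = binding response more than 3 SD above or below the average of its plate-row segment, actives on both sides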;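 note: Alexa488 bead fluorescence after subtracting the streptavidin-only scavenger bead signal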
MEKK2wt confirm = raises or lowers MEK5 binding to wildtype human MEKK2, retest. bead flow cytometry, Alexa488-MEK5 binding to MEKK2 WT; actives lie on both sides. shares compounds with MEKK3 PB1 HTS. binding response (% of control), % at 10 µM. 5,900 compounds, 2.4% hits; in the data active = binding response below about 16% or above about 210%; inactive = in between
MEKK2mut-MEK5 = signal of MEK5 binding to mutant human MEKK2, retest | shares compounds with MEKK3 PB1 HTS | bead flow cytometry, Alexa488-MEK5 binding to MEKK2 mutant | percent response, % at 10 µM | 5,900 compounds, 2% hits; in the data active = percent response mostly above about 71%, no sharp cut-off; inactive = mostly below about 38%;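 note: higher means compound restores mutant binding toward wildtype level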
MEKK3 confirm = confirmation of inhibitors of MEK5 binding to human MEKK3. 5,900 compounds, 1.8% hits. bead flow cytometry, Alexa488-MEK5 binding to MEKK3; active compounds read low. shares compounds with MEKK3 PB1 HTS. binding response (% of control), % at 10 µM;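 active = binding response below 72% of control, or above a set upper limit, though filed actives all read lower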;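 note: 100% = DMSO only wells and 0% = binding blocked by excess unlabeled MEK5; lower values mean stronger disruption of MEK5 binding to MEKK3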
The depositor's hits bear a star; nt = not tested or not shown; ! = not active in a repeat; [ ] = another dose, or the depositor's remark.

SMILES | MEKK2 mut-MEK5 | MEKK2wt PB1 HTS | VLA-4 inh | MEKK3 PB1 HTS | MEKK2wt confirm | MEKK2mut-MEK5 | MEKK3 confirm
COC(=O)c1cccc(N(C(=O)c2cnccn2)C(C(=O)NC2CCCCC2)c2cn(C)nc2C)c1 (centres undefined) | -28 | 58 | -14 | 46*[inhibitor] | 105 | 2 | 98
COc1ccc(-c2cnnc(N/N=C/c3ccc(O)c(O)c3)n2)cc1 | 0 | 102 | -20 | 97 | nt | nt | nt
c1ccc(CN2CCN(c3nc4ccccc4s3)CC2)cc1 | 4 | 108 | 29 | 105 | nt | nt | nt
O=C(Nc1ccccc1-c1ccccc1)NC1CCN(C(=O)N2CCOCC2)CC1 | 4 | 120 | -8 | 122* | 107 | 10 | 102
N#CCN1C(=S)N=C(Nc2cccc(Cl)c2)C12CCCCC2 | 0 | 100 | -1 | 101 | nt | nt | nt
CCOC(=O)C(NC(=O)CC(C)C)(Nc1sc(C)c(CC)c1C#N)C(F)(F)F (centres undefined) | -2 | 98 | 24 | 99 | nt | nt | nt
C#CCOCCOCCOCCNc1nc(N2CCOCC2)nc(N2CCN(C(=O)[C@H](CCCCN)n3cc([C@@H](N)CC(C)C)nn3)CC2)n1 | 12 | 118 | 15 | 107 | nt | nt | nt
COc1cc2c(cc1OC)C(C)N(C(=O)c1sc(-c3cnccn3)nc1C)CC2 (centres undefined) | -1 | 99 | -4 | 96 | nt | nt | nt
OCCNC(=S)NCCc1ccccc1 | 0 | 109 | 7 | 132* | 100 | 0 | 100
CCN1CCc2c(C#N)c(N3CCCCC3)nc(NCc3ccccc3)c2C1 | 27 | 158* | -6 | 105 | 141 | 13 | 106
CCOc1ccc(C(=O)NNC2CC(=O)N(CCc3ccccc3)C2=O)cc1OC (centres undefined) | -5 | 0.0*[inhibitor] | 11 | 0.0*[inhibitor] | 102 | 0 | 104
Cc1c(C(=O)NCCSCc2c(F)cccc2Cl)cnn1-c1ccc(Cl)cc1 | 28 | 128 | -4 | 129* | 97 | -3 | 102
N#CC1=C(N)Oc2n[nH]c(-c3cccs3)c2C1c1cccnc1 (centres undefined) | 6 | 108 | 8 | 123* | 120 | 6 | 92
Cn1c(=NC(=O)COc2ccccc2)sc2ccccc21 | -3 | 85 | -3 | 74*[inhibitor] | 98 | 2 | 99
O=C(CN(c1cccc([N+](=O)[O-])c1)S(=O)(=O)c1ccccc1)N(Cc1ccccc1)Cc1ccccc1 | 1 | 111 | -18 | 137* | 99 | -10 | 99
COCCN1CCN(C(=O)c2cc(COc3cc(C)ccc3C)on2)CC1 | -4 | 101 | 2 | 97 | nt | nt | nt
CCCCCc1cc(=O)oc2c(C(CCN(CC)CC)c3cc(OC)c(OC)c(OC)c3)c(OC)cc(OC)c12 (centres undefined) | 34* | 218* | 0 | 116 | 136 | 15 | 84
Cn1cc(CN(CCO)Cc2cccs2)c(-c2ccccc2F)n1 | -7 | 94 | 0 | 97 | nt | nt | nt
CC1CCCN(C(=O)c2cc(S(=O)(=O)N3CCCCC3)c[nH]2)C1 (centres undefined) | 2 | 102 | -9 | 104 | nt | nt | nt
COc1ccc(C2C3=C(CC(C)(C)CC3=O)Oc3ncn(Cc4ccco4)c(=N)c32)cc1 (centres undefined) | -26 | -1.0*[inhibitor] | 9 | 2.0*[inhibitor] | 105 | 7 | 103
CCCCNC(=O)c1ccccc1NC(=O)CCC | 0 | 109 | -5 | 119 | nt | nt | nt
CCOC(=O)CN1C(=O)/C(=C/c2c(F)cccc2Cl)Oc2ccccc21 | 2 | 102 | 0 | 99 | nt | nt | nt
CCSc1nnc(N)s1 | -7 | 86 | 23 | 86 | nt | nt | nt
CC(=O)Nn1cnc2c(c1=O)C1(CCCC1)Cc1ccccc1-2 | 1 | 94 | 4 | 104 | nt | nt | nt
O=C(Nc1ccc(O)cc1)/C(=C\c1ccncc1)NC(=O)c1ccccc1 | -5 | 94 | 9 | 100 | nt | nt | nt
SMILES | MEKK2 mut-MEK5 | MEKK2wt PB1 HTS | VLA-4 inh | MEKK3 PB1 HTS | MEKK2wt confirm | MEKK2mut-MEK5 | MEKK3 confirm
CN(Cc1ccccc1Br)C(=O)CN1C(=O)NC2(CCCCCC2)C1=O | nt | nt | 4 | nt | nt | nt | nt
CCCCCCCCCn1ccc(=N)cc1 | 31 | 140* | 3 | 131* | 112 | 6 | 104
COc1ccc2c(c1)-c1c(ssc1=S)C(C)(C)N2S(=O)(=O)c1ccc(C)cc1 | 2 | 101 | 1 | 129* | 99 | -2 | 101
Cn1c(C(=O)NN)cc2cc(OCc3ccccc3)ccc21 | nt | nt | -1 | nt | nt | nt | nt
CCOC(=O)C1CCCN(C(=O)c2cccc(S(=O)(=O)N(Cc3ccccc3)c3ccccc3OC)c2)C1 (centres undefined) | nt | nt | 8 | nt | nt | nt | nt
Cc1nnc(SCC(=O)NNC(=O)C(C)C)[nH]c1=O | 4 | 106 | 8 | 134* | 107 | -2 | 104
Fc1ccc([C@@H]2CCNC[C@H]2COc2ccc3c(c2)OCO3)cc1 | 6 | 144*! | 31 | 112 | 128 | 13 | 101
O=C(Cn1nc(-c2nn(CC(=O)c3ccccc3)c3[n+]2CCCCC3)[n+]2c1CCCCC2)c1ccccc1 | 6 | 110 | -5 | 99 | nt | nt | nt
COc1ccc(-c2csc(NC(=O)CSC(C)C(=O)Nc3cc(C)on3)n2)cc1OC (centres undefined) | nt | nt | 1 | nt | nt | nt | nt
O=[N+]([O-])c1ccccc1NCCNS(=O)(=O)c1ccc(Cl)cc1 | 1 | 101 | 6 | 105 | nt | nt | nt
O=C(O)CCC(=O)N1CCN(c2cccc(Cl)c2)CC1 | 0 | 90 | 13 | 94 | nt | nt | nt
COc1ccc(S(=O)(=O)n2c([N+](=O)[O-])cnc2C)c(C)c1C | 1 | 103 | -2 | 101 | nt | nt | nt
CCN1C(=O)C(CC(=O)Nc2ccc(F)cc2)N(CCCN2CCN(c3ccc(F)cc3)CC2)C1=S (centres undefined) | 25 | 143* | 7 | 107 | 133 | 25 | 108
Cc1ccccc1OCC(=O)N/N=C/c1cccc(Oc2ccc([N+](=O)[O-])cc2[N+](=O)[O-])c1 | 1 | 107 | 6 | 132* | 97 | -9 | 98
CCc1ccc(NC(=O)C(C)Oc2nnc(-c3cccs3)c(-c3cccs3)n2)cc1 (centres undefined) | 4 | 93 | 9 | 104 | nt | nt | nt
CC(Nc1nc(-c2ccccc2)nc2ccccc12)c1ccccc1 (centres undefined) | -6 | 108 | 32 | 74 | nt | nt | nt
Cc1ccc(Sc2nc(C)cc(C)c2S(C)(=O)=O)cc1 | -10 | 95 | -6 | 82*[inhibitor] | 104 | -1 | 100
OC(CN1CCNCC1)Cn1ccc2ccccc21 (centres undefined) | 35* | 153 | -9 | 107 | 156 | 33 | 105
CCn1c(=S)sc2c(=O)[nH]c(SCC(=O)Nc3cc(OC)ccc3OC)nc21 | -1 | 96 | 13 | 99 | nt | nt | nt
Cc1cccc(-c2nn(-c3ccccc3)cc2C(=O)N(C)CC(=O)Nc2ccc(N3CCOCC3)cc2)c1 | nt | nt | 6 | nt | nt | nt | nt
Cc1ccc(-n2c(C)cc(C3N=C(N)Nc4nc5ccccc5n43)c2C)c(C)c1 (centres undefined) | 28* | 134* | 15 | 110 | 151 | 56 | 108
O=C(CN1c2ccccc2S(=O)(=O)c2ccccc21)Nc1ccccc1F | 0 | 100 | 16 | 97 | nt | nt | nt
O=C(CC1N=C2c3ccccc3N=C(SCc3ccc(F)cc3)N2C1=O)NCc1ccco1 (centres undefined) | -16 | 2.0*[inhibitor] | 2 | 2.0*[inhibitor] | 100 | 0 | 105
Cc1cc(C(=O)Nc2ccc(C#N)cc2)on1 | -49 | 8.0*[inhibitor] | 17 | 4.0*[inhibitor] | 95 | -2 | 99
CCOc1ccc(N(CC(=O)NCc2ccco2)C(=O)CCC(=O)Nc2ccccn2)cc1 | 2 | 100 | nt | 103 | nt | nt | nt
